These results are taken from PubChem BioAssay (Tox21).

Test [1] in a line: qHTS assay to identify aromatase inhibitors - cell viability counter screen (AID 743084).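 Note: cells stimulated with testosterone during compound exposure; nearly all actives have a fitted effect of over 55% in size.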 Background: Quantitative high-throughput screening tests each substance at several concentrations.
Test [2] addresses Aryl hydrocarbon receptor (Homo sapiens) (UniProt P35869). The experiment in a line: qHTS assay to identify small molecule that activate the aryl hydrocarbon receptor (AhR) signaling pathway (AID 743085).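 For activation: HG2L7.5c1 human HepG2 liver cells with stably integrated DRE-driven firefly reporter; series mostly up to about 70 µM.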 Note: nearly all actives have a fitted effect of over 15% in size. Note: potency is the fitted concentration of half-maximal effect. In a few lines: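 HepG2 cells stably carrying a 20-DRE firefly luciferase reporter (HG2L7.5c1) treated with compound for 24 hr at 37C. Luciferase read by ONE-Glo luminescence, with CellTiter-Fluor viability read first.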

Test [3] can be described thus: qHTS assay to identify small molecule that activate the aryl hydrocarbon receptor (AhR) signaling pathway - cell viability counter screen (AID 743086). Note: series mostly up to about 70 µM; nearly all actives have a fitted effect of over 45% in size. In a few lines: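 HepG2-AhR-luc (HG2L7.5c1) cells, 4000/well, treated 24 h at 37 C with compound; viability measured as CellTiter-Fluor fluorescence after 30 min in the same wells as the luciferase read.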
In test [4] the target is Peroxisome proliferator-activated receptor gamma (Homo sapiens) (UniProt P37231). The experiment in a line: qHTS assay to identify small molecule agonists of the peroxisome proliferator-activated receptor gamma (PPARg) signaling pathway (AID 743094; active = well fitted activation curve with a large enough effect in the signal ratio in the repeat runs, not every such curve was filed as active; the % refers to the signal ratio). Summed up: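 GeneBLAzer PPARg UAS-bla HEK293H cells were plated, rested 5 h, then exposed to compounds for 17 h at 37C. Beta-lactamase activity was read by LiveBLAzer B/G FRET substrate fluorescence after 1 h at room temperature.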
Peroxisome proliferator-activated receptor gamma (Homo sapiens), sequence (P37231 whole entry, looked up): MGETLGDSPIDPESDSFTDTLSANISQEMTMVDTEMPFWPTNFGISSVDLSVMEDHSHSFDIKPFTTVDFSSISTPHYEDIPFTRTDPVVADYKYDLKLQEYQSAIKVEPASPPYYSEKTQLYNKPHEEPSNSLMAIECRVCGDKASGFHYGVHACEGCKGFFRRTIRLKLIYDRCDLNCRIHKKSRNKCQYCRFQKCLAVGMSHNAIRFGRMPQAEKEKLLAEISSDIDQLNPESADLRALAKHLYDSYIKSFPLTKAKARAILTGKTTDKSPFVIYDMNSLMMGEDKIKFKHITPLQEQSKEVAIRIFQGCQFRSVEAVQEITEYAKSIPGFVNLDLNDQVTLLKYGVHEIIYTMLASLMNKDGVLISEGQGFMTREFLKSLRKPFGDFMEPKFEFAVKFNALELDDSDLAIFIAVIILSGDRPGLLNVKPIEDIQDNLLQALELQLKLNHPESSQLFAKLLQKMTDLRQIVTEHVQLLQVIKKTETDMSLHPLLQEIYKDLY

A short description of test [5]: qHTS assay to identify small molecule antagonists of the peroxisome proliferator-activated receptor gamma (PPARg) signaling pathway - cell viability counter screen (AID 743194). Note: nearly all actives have a fitted effect of over 55% in size. As to conditions: Potency: co-treated with 50 nM rosiglitazone. In a few lines:
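Cytotoxicity counter screen in PPARg-bla HEK293H cells, same wells as reporter assay. Compounds plus 50 nM rosiglitazone (final) for 17 h at 37 C, then viability read by CellTiter-Glo luminescence.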

Test [6] is described as follows: qHTS assay for small molecule agonists of the antioxidant response element (ARE) signaling pathway (AID 743202; active = well fitted activation curve with a large enough effect in the signal ratio in the repeat runs, not every such curve was filed as active; the % refers to the signal ratio; note: potency is the fitted concentration of half-maximal effect). Summed up:
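ARE-bla HepG2 cells (beta-lactamase reporter under the antioxidant response element), plated 5 hours, then exposed to compounds 16 hours at 37 C. LiveBLAzer B/G FRET substrate added for 2 hours at room temperature; fluorescence intensity read.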

The nature of test [7]: qHTS assay for small molecule agonists of the antioxidant response element (ARE) signaling pathway - cell viability counter screen (AID 743203; calls by dose curve; note: nearly all actives have a fitted effect of over 55% in size). Summed up:
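ARE-bla HepG2 cells were plated, rested 5 h at 37C/5% CO2, then exposed to compounds in DMSO for 16 h. Viability was read as CellTiter-Glo luminescence after 30 min at room temperature, in the same wells as the ARE screen.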

Test [8] is described as follows: qHTS assay for small molecule activators of the heat shock response signaling pathway - cell viability counter screen (AID 743209). Note: nearly all actives have a fitted effect of over 50% in size. In a few lines: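 HSE-bla HeLa cells plated overnight, then exposed to Tox21 compounds (23 nL in DMSO) for 5 h at 37 C. After the bla reporter read, CellTiter-Glo was added in the same wells and luminescence read after 30 min at room temperature.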

The nature of test [9]: qHTS assay for small molecule activators of the heat shock response signaling pathway (AID 743210; active = well fitted activation curve with a large enough effect in the signal ratio in the repeat runs, with a control signal flat, not every such curve was filed as active; the % refers to the signal ratio; note: series mostly up to about 63 µM). In a few lines:
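HSE-bla HeLa cells (beta-lactamase reporter under heat shock response elements), plated overnight, then exposed to compounds 5 h at 37 C; LiveBLAzer B/G FRET substrate added, 2.5 h at room temperature, fluorescence intensity read.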

For test [10], the target named is Peroxisome proliferator-activated receptor gamma (Homo sapiens) (UniProt P37231). The experiment in a line: qHTS assay to identify small molecule antagonists of the peroxisome proliferator-activated receptor gamma (PPARg) signaling pathway (AID 743191; calls by dose curve; note: series mostly up to about 63 µM; nearly all actives have a fitted effect of over 30% in size). Summed up:
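GeneBLAzer PPARg UAS-bla HEK293H cells, 5 h post-plating, exposed to compounds 17 h at 37C. LiveBLAzer B/G FRET substrate added for 1 h at room temperature; beta-lactamase reporter read by fluorescence intensity.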

Inconclusive results are not listed. The source made the active and inactive calls. Unless noted, calls come from the whole dose curve; as a rule, active = well fitted curve in the direction sought with a large enough effect in the repeat runs; inconclusive = weak or mixed curves; inactive = no such curve, though single readings can be large; an effect the other way counts as inactive or inconclusive.

Aryl hydrocarbon receptor (Homo sapiens), sequence (P35869 whole entry, looked up): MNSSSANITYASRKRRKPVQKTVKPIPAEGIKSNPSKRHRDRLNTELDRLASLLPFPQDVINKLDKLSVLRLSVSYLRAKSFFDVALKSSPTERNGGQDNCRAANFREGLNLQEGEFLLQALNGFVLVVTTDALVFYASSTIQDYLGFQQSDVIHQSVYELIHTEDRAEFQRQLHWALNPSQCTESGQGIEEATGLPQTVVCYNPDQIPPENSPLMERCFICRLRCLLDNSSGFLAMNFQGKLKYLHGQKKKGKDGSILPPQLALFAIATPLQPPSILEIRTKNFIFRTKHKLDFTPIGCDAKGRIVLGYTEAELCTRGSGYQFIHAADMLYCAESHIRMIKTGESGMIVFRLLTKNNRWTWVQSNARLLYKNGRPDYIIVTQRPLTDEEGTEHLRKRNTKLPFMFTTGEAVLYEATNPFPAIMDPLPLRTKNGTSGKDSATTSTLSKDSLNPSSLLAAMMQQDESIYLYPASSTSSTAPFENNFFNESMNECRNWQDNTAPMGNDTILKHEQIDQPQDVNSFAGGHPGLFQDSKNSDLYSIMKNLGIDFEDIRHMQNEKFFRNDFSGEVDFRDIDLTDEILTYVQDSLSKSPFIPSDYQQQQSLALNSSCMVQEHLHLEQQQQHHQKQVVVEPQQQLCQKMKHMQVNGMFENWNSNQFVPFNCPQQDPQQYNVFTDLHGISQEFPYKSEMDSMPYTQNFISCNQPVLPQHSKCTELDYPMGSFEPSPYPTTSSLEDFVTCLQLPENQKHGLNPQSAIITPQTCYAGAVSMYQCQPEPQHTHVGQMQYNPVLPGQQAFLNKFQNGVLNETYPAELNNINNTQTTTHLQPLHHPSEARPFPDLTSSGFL

As for `CNC(=O)Oc1ccccc1C(C)C`, the Potency result in test [1], in test [2], in test [3], in test [5], in test [6] and in test [7] was “inactive” in each case. Besides, the Potency result in test [8] and in [9] was “inactive” each time. The compound was classed as inactive in test [4].

As to `CC#Cc1cc(C)nc(Nc2ccccc2)n1`, the Potency entry in test [1], in test [3], in [5], in test [7], in test [8] and in [9] was “inactive” each time. The figures for the Potency in [2] and in [6] were 30.6 µM (active) and 34.3 µM (active), respectively. Moreover, the outcome in test [4] was inactive.

Regarding `CCNc1nc(NCC)nc(SC)n1`, the Potency result in test [1], in test [2], in test [3], in [10], in [7] and in test [8] was “inactive” each time. Further, the Potency entry in test [9] was “inactive”. Moreover, the outcome in test [4] was inactive.

`C=CC(=O)OCCN(C)C`: the Potency result in [1], in test [2], in test [3], in test [5], in test [6] and in [7] was “inactive” in each case. Further, the Potency result in [8] and in [9] was “inactive” throughout. Moreover, the outcome in test [4] was inactive.

`CCCN1CCC[C@@H]2Cc3nc(N)ncc3C[C@H]21`: the Potency result in test [1], in test [3], in test [10], in test [5], in test [7] and in [8] was “inactive” in each case. In addition, the Potency result in test [9] is “inactive”. The Potency in test [2] is 21.1 µM (active). For the same compound, the compound was called inactive in test [4].

Consider `C[C@H](N)C(=O)c1ccccc1`, for which the Potency entry in [1], in [2], in [3], in [10], in [5] and in test [7] was “inactive” each time. For the same compound, the Potency result in test [8] and in [9] was “inactive” throughout. In addition, in test [4], the compound was classed as inactive.

Turning to `CCOC(=O)N(C)N=O`, the Potency entry in test [1], in test [2], in test [3], in [10], in test [5] and in test [7] was “inactive” in each case. In addition, the Potency entry in test [8] and in test [9] was “inactive” throughout. Also, the outcome in [4] was inactive.

For the compound `NNCc1ccccc1`, the Potency result in test [1], in test [3], in test [5], in test [7], in test [8] and in test [9] was “inactive” each time. Also, the Potency was 55.5 µM (active) in test [2] and 5.55 µM (active) in test [6]. Also, in test [4], the outcome was inactive.

Consider `O=C(O)CBr`, for which the Potency result in [1], in test [2], in test [3], in test [5], in test [6] and in [7] was “inactive” throughout. In addition, the Potency entry in test [8] and in test [9] was “inactive” throughout. In test [4], the compound was classed as inactive.

For the compound `O=C(Cl)OCc1ccccc1`, the Potency result in test [1], in test [2], in test [3], in test [5], in test [6] and in [7] was “inactive” each time. Besides, the Potency entry in [8] was “inactive”. In test [4], the compound was classed as inactive.

Take `COc1ccc2c(C(=O)c3ccc(Cl)cc3)c(C)n(CC(=O)O)c2c1`: the Potency result in test [1], in test [3], in [10], in test [6], in [7] and in test [8] was “inactive” throughout. Besides, in [9], the Potency result was “inactive”. Besides, the Potency in test [2] was 33.5 µM (active). Also, the outcome in test [4] was inactive.

Regarding `C[N+]1(C)CCCCC1`, the Potency entry in test [1], in test [2], in [3], in test [10], in test [6] and in test [7] was “inactive” each time. Also, the Potency result in [8] and in test [9] was “inactive” in each case. In test [4], the compound was classed as inactive.

For `CCN[C@@H](C)Cc1ccccc1`, the Potency entry in [1], in test [2], in [3], in test [10], in test [7] and in [8] was “inactive” each time. Further, the Potency result in test [9] was “inactive”. The result in test [4] was inactive.

Turning to `Oc1ccc(Cc2ccc(O)cc2)cc1`, the Potency entry in [1], in [2], in [3], in test [5], in [7] and in test [8] was “inactive” in each case. The compound was called inactive in test [4]. The Potency in test [6] is 27.5 µM (active).

Regarding `CCOP(=S)(OCC)Oc1ccc(Cl)cc1Cl`, the Potency result in test [1], in test [3], in test [10], in [7], in test [8] and in [9] was “inactive” in each case. Moreover, the Potency in [2] was 19.3 µM (active). In addition, in [4], the compound was called inactive.

For the compound `CCC1(c2ccccc2)CCC(=O)NC1=O` (configuration not stated), the Potency result in [1], in [2], in test [3], in test [5], in test [6] and in [7] was “inactive” in each case. Moreover, the Potency result in test [8] and in test [9] was “inactive” in each case. In addition, the compound was classed as inactive in test [4].

Turning to `Nc1c(Cl)c(F)nc(OCC(=O)O)c1Cl`, the Potency result in test [1], in test [2], in test [3], in test [5], in test [6] and in [7] was “inactive” each time. In addition, the Potency result in test [8] and in test [9] was “inactive” throughout. Moreover, the compound was classed as inactive in [4].

In the case of `CS(=O)(=O)Cl`, the Potency entry in test [1], in test [2], in test [3], in test [5], in test [6] and in test [7] was “inactive” in each case. In addition, the Potency entry in test [8] and in [9] was “inactive” each time. Besides, the call in test [4] was inactive.

For `[P]#[In]`, the Potency entry in test [1], in test [2], in [3], in test [10], in [6] and in test [7] was “inactive” each time. Besides, the Potency result in test [8] and in [9] was “inactive” throughout. Further, the compound was classed as inactive in [4].

Take `CCOC1Oc2ccc(OS(C)(=O)=O)cc2C1(C)C` (configuration not stated): the Potency result in test [1], in [2], in [3], in [10], in test [5] and in [8] was “inactive” each time. For the same compound, the compound was called inactive in test [4].

For the compound `O=C(Cl)c1ccccc1`, the Potency result in test [1], in test [2], in test [3], in test [10], in [7] and in [8] was “inactive” each time. Moreover, in [9], the Potency entry was “inactive”. Besides, the compound was classed as inactive in test [4].

As to `CCCCCCC1CCOC1=O` (configuration not stated), the Potency result in test [1], in [2], in test [3], in test [5], in [6] and in test [7] was “inactive” each time. Besides, the Potency result in test [8] and in test [9] was “inactive” in each case. For the same compound, in test [4], the result was inactive.

With `CC(C)(C1CCC(O)CC1)C1CCC(O)CC1` (configuration not stated), the Potency entry in test [1], in [2], in test [3], in [5], in [6] and in [7] was “inactive” in each case. In addition, the Potency entry in test [8] and in test [9] was “inactive” each time. Besides, the outcome in test [4] was inactive.

Take `CN=CNc1ccc(C)cc1C`: the Potency entry in test [1], in [2], in test [3], in test [10], in [5] and in test [7] was “inactive” in each case. Also, the Potency entry in test [8] and in [9] was “inactive” each time. The compound was called inactive in test [4].

For `CC(O)CCl` (configuration not stated), the Potency entry in test [1], in test [2], in test [3], in test [10], in test [5] and in test [7] was “inactive” throughout. Also, the Potency entry in test [8] and in test [9] was “inactive” each time. Also, the call in test [4] was inactive.

Consider `O=C(CCl)NCO`, for which the Potency entry in test [1], in test [2], in [3], in test [5], in test [7] and in test [8] was “inactive” in each case. Further, in [9], the Potency result is “inactive”. For the same compound, the call in test [4] was inactive.

On to `CCN[C@@H](C)Cc1cccc(C(F)(F)F)c1`, for which the Potency result in test [1], in test [2], in test [3], in [5], in test [6] and in [7] was “inactive” throughout. Besides, the Potency entry in test [9] was “inactive”. For the same compound, in test [4], the call was inactive.

Regarding `COc1cc(CC(C)N)cc(OC)c1OC` (configuration not stated), the Potency entry in [1], in test [2], in [3], in test [10], in test [5] and in [6] was “inactive” each time. The Potency entry in test [7], in [8] and in [9] was “inactive” in each case.

For the compound `CON(C)C(=O)Nc1ccc(Br)c(Cl)c1`, the Potency entry in test [1], in [3], in [6], in test [7] and in test [8] was “inactive” each time. In [2], the Potency is 30.6 µM (active). Besides, the compound was classed as inactive in test [4].

Regarding `O=C(Cl)CCl`, the Potency entry in [1], in test [2], in test [3], in test [5], in test [7] and in test [8] was “inactive” throughout. For the same compound, in test [9], the Potency result was “inactive”. Besides, the result in [4] was inactive.
